Molecules are shown by their SMILES. Results filed as inconclusive are left out. A number with no mark means an inactive call. Active and inactive are the calls of the source. Calls come from the whole dose curve; as a rule, active = well fitted inhibition curve with a large enough effect; inconclusive = small, poorly fitted or top-dose-only effect; inactive = flat fitted curve, though single readings scatter. Where a SMILES comes first, the peptide text is derived from it.
Note: nearly all actives have a fitted effect of over 60% in size.

The first assay concerns NIH3T3. Put plainly: Cytotoxic Profiling of Annotated Libraries Using Quantitative High-Throughput Screening (AID 1296008). For max response: % is set by controls: 0 for no effect and ±100 for the full control effect. The settings on record: Five cell lines viability, CellTiter-Glo ATP luminescence, 48-72 h; max response: active compounds read low. The method in brief:
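Compounds were pin-transferred onto cells and incubated 48 or 72 hr at 37 degree Celsius, 95% humidity. CellTiter-Glo was added, plates sat 10 min at room temperature, then ATP-coupled luminescence was imaged as the viability read-out.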
With `Cc1oc(S(=O)(=O)N2CCCCC2)cc1NC(=O)Nc1ccccc1`, the max response was -1.71%.
Same read-out and setting: the result for `CCC(C)/C=C(C)/C=C/C1=CC2=C(Cl)C(=O)C(C)(OC(C)=O)C(=O)C2=CN1C(CC(=O)O)C(=O)O` (configuration not stated) reads -16.9%; that for `CC(C)[C@](O)(c1ccc2cc(OC(F)F)c(OC(F)F)cc2c1)c1cn[nH]n1`, 1.17%.
As for `COc1cc(C(=O)OC[C@H]2O[C@@H](OC(C)(C)C(=O)O)[C@H](O)[C@@H](O)[C@@H]2O)cc(OC)c1O`, the call was inactive.
Regarding `COc1cc(C(C)=O)ccc1O[C@@H]1O[C@H](CO)[C@@H](O)[C@H](O)[C@H]1O`, the max response was 0.808%.
Still for that read-out and setting: the result for `CC1(C)C(=O)CCC2(C)C1C(O)C=C1COC(=O)C12O` (configuration not stated) reads -3.93%; that for `COc1cc(/C=C/c2ccccc2)c(C(=O)O)c(O)c1CC=C(C)C`, 3.69%; that for `CCC(C)C(C(=O)O)N1Cc2c(OCC=C(C)C)c(C)c(OC)c(C(=O)O)c2C1=O` (configuration not stated), -10.1%.
For the molecule `COC(=O)C1=CO[C@@H](O[C@@H]2O[C@H](CO)[C@@H](O)[C@H](O)[C@H]2O)[C@@H]2[C@@H](CO)[C@@H](O)C(O)[C@H]12` (some centres not stated), the max response is 1.79%.
Still for that read-out and setting: then `CC(C)C[C@H](NC(=O)[C@@H]1O[C@H]1C(=O)O)C(=O)NCCCCN=C(N)N`, with 0.0799%; and `C[C@@H]1O[C@@H](OC[C@H]2O[C@@H](OCc3ccccc3)[C@H](O)[C@@H](O)[C@@H]2O)[C@H](O)[C@H](O)[C@H]1O`, with 0.0365%.
Take `CNC(=O)c1ccc2c(c1)CCO[C@H]2CCN1CCN(c2ccc(C(N)=O)cc2)CC1`: the molecule was classed as inactive.
On to `COC(=O)C1=COC(OC2OC(CO)C(O)C(O)C2O)C2C(COC(=O)/C=C/c3ccc(O)c(O)c3)C(O)C(O)C12` (configuration not stated), for which the max response is 2.28%.
Same read-out and setting: the result for `CC(C)C1NC(=O)CNC(=O)C2CCCN2C(=O)C(Cc2c[nH]c3ccccc23)NC(=O)CNC(=O)C(Cc2ccc(O)cc2)NC(=O)CNC1=O` (configuration not stated) (cyclo(GVGYGWP); configuration not given here) reads -0.317%; that for `CC(C)c1ccc2c(c1)C(=O)CC1C(C)(C(=O)O)CCCC21C` (configuration not stated), -2.58%; that for `C=C1CCC2(C(=O)OC3OC(CO)C(O)C(O)C3O)CCC3(C)C(=CCC4C5(C)CCC(OC6OC(CO)C(OC7OC(C)C(O)C(O)C7O)C(OC7OCC(O)C(O)C7O)C6O)C(C)(C)C5CCC43C)C2C1` (configuration not stated), -2.38%.
Still for that read-out and setting: the result for `C=C1CC2C(C)(CCC(=O)O)C(C(C)(C)O)CCC2(C)C2(C(=O)OC)C(=O)C(C)(O)C(=O)C12C` (configuration not stated) reads 0.874%; that for `COc1ccc(-n2c(SCC#N)nc3sc4c(c3c2=O)CCCC4)cc1`, 4.07%.

The test system of another assay is HACAT. Put plainly: qHTS assay to identify novel small-molecules to repurpose for Merkel cell carcinoma treatment (AID 1296009). The settings on record: MCC and control cell lines, CellTiter-Glo viability, 72 h; at 44.8 µM (top of the series) unless noted. The method in brief:
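Viability readout: ATP luminescence (CellTiter-Glo) after 72 hr drug exposure at 37 degree celsius. Dose-response format was 8 points for NPC and 11 points for MIPE; data normalized to in-plate controls.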
(In general: Quantitative high-throughput screening tests each substance at several concentrations.)
Take `OCC1OC(Oc2cc(O)cc(/C=C/c3ccc(OC4OC(CO)C(O)C(O)C4O)cc3O)c2)C(O)C(O)C1O` (configuration not stated): the outcome was “inactive [at 17.4 µM]”.
The same measure, in the same setting: then `C[C@@H]1O[C@@H](O[C@H]2[C@H](O[C@H]3[C@H](O[C@H]4CC[C@@]5(C)C(CC[C@]6(C)C5CC=C5[C@@H]7CC(C)(C)CC(=O)[C@]7(C)CC[C@]56C)[C@@]4(C)CO)O[C@H](C(=O)O)[C@@H](O)[C@@H]3O)O[C@H](CO)[C@H](O)[C@@H]2O)[C@H](O)[C@H](O)[C@H]1O` (some centres not stated), with “inactive [at 9.27 µM]”.
Same read-out and setting: then `CC(O)C/C=C/C=C/C(=O)OC1C=C2COC(=O)C2(O)C2(C)CCCC(C)(C)C12` (configuration not stated), with “inactive”.
On the same count and under the same terms, the result for `C[C@@H]1O[C@@H](O[C@H]2[C@H](O)[C@@H](O[C@@H]3O[C@H](CO)[C@H](O)[C@H](O)[C@H]3O)[C@H](O[C@H]3CC[C@@]4(C)C(CC[C@]5(C)C4CC=C4[C@@H]6CC(C)(C)CC[C@]6(C(=O)O[C@@H]6O[C@H](CO)[C@@H](O)[C@H](O)[C@H]6O)CC[C@]45C)C3(C)C)O[C@@H]2C(=O)O)[C@H](O)[C@H](O)[C@H]1O` (some centres not stated) reads “inactive [at 9.27 µM]”; that for `COc1ccnc(CCc2nc3ncccc3[nH]2)c1`, “inactive”; that for `CC(=O)O[C@@H]1[C@H](O[C@@H]2OC[C@](O)(CO)[C@H]2O)[C@@H](O[C@@H]2O[C@@H](C)[C@H](O)[C@@H](O[C@@H]3O[C@H](CO)[C@@H](O)[C@H](O)[C@H]3O)[C@H]2O)[C@H](OC(=O)[C@]23CCC(C)(C)C[C@H]2C2=CCC4[C@@]5(C)C[C@H](O)[C@H](O[C@@H]6O[C@H](C(=O)O)[C@@H](O)[C@H](O)[C@H]6O)[C@@](C)(C(=O)O)C5CC[C@@]4(C)[C@]2(C)CC3)O[C@@H]1C` (some centres not stated), “inactive [at 9.27 µM]”.
Take `CC(C)CC(=O)O[C@@H]1O[C@H](CO)[C@@H](O[C@H]2O[C@H](C)[C@@H](N[C@H]3C=C(CO)[C@@H](O[C@H]4O[C@H](CO)[C@@H](O[C@H]5O[C@H](CO)[C@@H](O[C@H]6O[C@H](CO)[C@@H](O)[C@H](O)[C@H]6O)[C@H](O)[C@H]5O)[C@H](O)[C@H]4O)[C@H](O)[C@H]3O)[C@H](O)[C@H]2O)[C@H](O)[C@H]1O`: the outcome is “inactive [at 9.27 µM]”.
Same read-out and setting: then `NC[C@H]1CCC[C@@H](CNC(=O)[C@@H](Cc2c[nH]c3ccccc23)NC(=O)N2CCC3(C=Cc4ccccc43)CC2)C1`, with “inactive”.
On the same count and under the same terms, then `CC1CCC2(C)CCC3(C)C(=CCC4C5(C)CCC(O)C(C)(C(=O)O)C5CCC43C)C2C1C` (configuration not stated), with “inactive [at 17.4 µM]”; and `C[C@@H]1O[C@@H](O[C@H]2[C@@H]3C=CO[C@@H](O[C@@H]4O[C@H](CO)[C@@H](O)[C@H](O)[C@H]4O)[C@@H]3[C@@]3(CO)O[C@@H]23)[C@H](O)[C@H](O)[C@H]1OC(=O)/C=C/c1ccc(O)cc1`, with “inactive [at 17.4 µM]”.
Still for that read-out and setting: then `CC(CC12CCCN1C(=O)C1CCCN1C2=O)OC(N)=O` (configuration not stated), with “inactive”; and `CC/C=C\C(O)C(O)C1=C(C)C(=O)C2(O1)C(=O)NC(OC)(C(=O)c1ccccc1)C2O` (configuration not stated), with “inactive [at 17.4 µM]”.
On to `COc1c2cc(c(O)c1OC)CCCCC(O)CCc1ccc(O)c-2c1` (configuration not stated), for which the molecule was called inactive.
Same read-out and setting: then `CC1CC(=O)[C@]2(O)C(C(=O)OCCc3ccc(O)cc3)=CO[C@@H](O[C@@H]3O[C@H](CO)[C@@H](O)[C@H](O)[C@H]3O)[C@H]12` (some centres not stated), with “inactive [at 17.4 µM]”.
Same read-out and setting: the result for `COC(=O)C1=CO[C@@H](O[C@@H]2O[C@H](CO)[C@@H](O)[C@H](O)[C@H]2O)C2C1CC(O)C2C` (some centres not stated) reads “inactive”; that for `CC(=O)OC[C@]12[C@H](OC(C)=O)[C@H](OC(=O)c3ccccc3)[C@@H]3[C@@H](OC(C)=O)[C@]1(OC3(C)C)[C@H](C)C[C@H](OC(=O)c1ccccc1)[C@@H]2OC(=O)c1ccccc1`, “inactive [at 17.4 µM]”.
The same measure, in the same setting: the result for `C[C@]1(C2CCCC2)Cc2cc(OCC(=O)O)c(Cl)c(Cl)c2C1=O` reads “inactive”; that for `CC(NC(=O)c1ccccc1N)C(=O)O` (configuration not stated), “inactive”; that for `O=C(Nc1ccn(Cc2c(F)cccc2C(F)(F)F)n1)c1c(F)cccc1F`, “inactive [at 9.27 µM]”.
Consider `O=C(OC(C(F)(F)F)C(F)(F)F)N1CCN(Cc2cccc(Oc3ccccc3)c2)CC1`, for which the result was inactive.
Take `C[C@H]1CC[C@@]2(OC1)O[C@H]1CC3C4CC[C@H]5C[C@@H](O)CC[C@]5(C)C4CC(=O)[C@]3(C)[C@H]1[C@@H]2C` (some centres not stated): the outcome was “inactive [at 17.4 µM]”.
The same measure, in the same setting: the result for `Cc1oc(S(=O)(=O)N2CCCCC2)cc1NC(=O)Nc1ccccc1` reads “inactive”; that for `CCC(C)/C=C(C)/C=C/C1=CC2=C(Cl)C(=O)C(C)(OC(C)=O)C(=O)C2=CN1C(CC(=O)O)C(=O)O` (configuration not stated), “inactive [at 17.4 µM]”; that for `CC(C)[C@](O)(c1ccc2cc(OC(F)F)c(OC(F)F)cc2c1)c1cn[nH]n1`, “inactive”.
The same measure, in the same setting: then `COc1cc(C(=O)OC[C@H]2O[C@@H](OC(C)(C)C(=O)O)[C@H](O)[C@@H](O)[C@@H]2O)cc(OC)c1O`, with “inactive [at 17.4 µM]”.
The same measure, in the same setting: the result for `COc1cc(C(C)=O)ccc1O[C@@H]1O[C@H](CO)[C@@H](O)[C@H](O)[C@H]1O` reads “inactive”; that for `CC1(C)C(=O)CCC2(C)C1C(O)C=C1COC(=O)C12O` (configuration not stated), “inactive”; that for `COc1cc(/C=C/c2ccccc2)c(C(=O)O)c(O)c1CC=C(C)C`, “inactive”.
Take `CCC(C)C(C(=O)O)N1Cc2c(OCC=C(C)C)c(C)c(OC)c(C(=O)O)c2C1=O` (configuration not stated): the outcome is “inactive [at 17.4 µM]”.
As to `COC(=O)C1=CO[C@@H](O[C@@H]2O[C@H](CO)[C@@H](O)[C@H](O)[C@H]2O)[C@@H]2[C@@H](CO)[C@@H](O)C(O)[C@H]12` (some centres not stated), the outcome was “inactive [at 17.4 µM]”.
The same measure, in the same setting: the result for `CC(C)C[C@H](NC(=O)[C@@H]1O[C@H]1C(=O)O)C(=O)NCCCCN=C(N)N` reads “inactive”.
Still for that read-out and setting: the result for `C[C@@H]1O[C@@H](OC[C@H]2O[C@@H](OCc3ccccc3)[C@H](O)[C@@H](O)[C@@H]2O)[C@H](O)[C@H](O)[C@H]1O` reads “inactive [at 17.4 µM]”; that for `CNC(=O)c1ccc2c(c1)CCO[C@H]2CCN1CCN(c2ccc(C(N)=O)cc2)CC1`, “inactive”; that for `COC(=O)C1=COC(OC2OC(CO)C(O)C(O)C2O)C2C(COC(=O)/C=C/c3ccc(O)c(O)c3)C(O)C(O)C12` (configuration not stated), “inactive [at 17.4 µM]”.
In the case of `CC(C)C1NC(=O)CNC(=O)C2CCCN2C(=O)C(Cc2c[nH]c3ccccc23)NC(=O)CNC(=O)C(Cc2ccc(O)cc2)NC(=O)CNC1=O` (configuration not stated) (cyclo(GVGYGWP); configuration not given here), the outcome was “inactive [at 17.4 µM]”.
The same measure, in the same setting: then `CC(C)c1ccc2c(c1)C(=O)CC1C(C)(C(=O)O)CCCC21C` (configuration not stated), with “inactive”; and `C=C1CCC2(C(=O)OC3OC(CO)C(O)C(O)C3O)CCC3(C)C(=CCC4C5(C)CCC(OC6OC(CO)C(OC7OC(C)C(O)C(O)C7O)C(OC7OCC(O)C(O)C7O)C6O)C(C)(C)C5CCC43C)C2C1` (configuration not stated), with “inactive [at 9.27 µM]”.
With `C=C1CC2C(C)(CCC(=O)O)C(C(C)(C)O)CCC2(C)C2(C(=O)OC)C(=O)C(C)(O)C(=O)C12C` (configuration not stated), the outcome is “inactive [at 17.4 µM]”.
On the same count and under the same terms, then `COc1ccc(-n2c(SCC#N)nc3sc4c(c3c2=O)CCCC4)cc1`, with “inactive”.

The record behind these values is PubChem BioAssay (NCATS).
